In PubChem BioAssay (EPA / NIEHS) one finds outcome and AC50 data, which are given here for 7 compounds.

SMILES strings stand for the structures. Several values for one entry are separate records, joined by “and”; a condition that tells them apart may be missing. Equal entries are not always repeated. Records with an inconclusive call do not appear. Where a structure was tested more than once in an assay, its records may differ in their call. Activity calls are given as the source filed them. How the source made its calls, unless noted: active means hit-call score of the fitted dose curve at least 0.9, where 1 is the maximum; inconclusive means response in the unintended direction; inactive means score below 0.9.

Read-out in experiment [1]: sulfotransferase 2A1 (SULT2A1), SULT2A1 (gene 6822)
The experiment is described as follows: LTEA_HepaRG_SULT2A1: Life Technologies and Expression Analysis (LTEA) Assay for sulfotransferase 2A1 (SULT2A1) using HepaRG (AID 2283531; active means hit-call score of the fitted dose curve at least 0.9, where 1 is the maximum; inactive means score below 0.9). The conditions noted are these: mRNA level, 48 h; actives raise or lower the signal. The gist of the method: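 Gene-expression endpoint in a human liver cell line: SULT2A1 mRNA change after 48 h chemical treatment, curves fitted in both directions relative to 0.5% DMSO vehicle. Concentrations spanned eight half-log steps from 100 uM.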

Read-out in experiment [2]: Transforming Growth Factor (TGFA), TGFA (gene 7039)
Nature of the experiment: LTEA_HepaRG_TGFA: Life Technologies and Expression Analysis (LTEA) Assay for Transforming Growth Factor (TGFA) using HepaRG (AID 2283532; active means hit-call score of the fitted dose curve at least 0.9, where 1 is the maximum; inactive means score below 0.9). The following applies: mRNA level, 48 h; actives raise or lower the signal. The gist of the method: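 Differentiated human HepaRG cells, plated 48 h then switched to serum-free induction medium, were exposed in duplicate for 48 h to 8-point half-log series from 100 uM in 0.5% DMSO. TGFA mRNA measured by qRT-PCR, normalized to ACTB/GAPDH/POLR2A, bidirectional fit versus DMSO.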

Read-out in experiment [3]: Transforming Growth Factor (TGFB1), TGFB1 (gene 7040)
The experiment is described as follows: LTEA_HepaRG_TGFB1: Life Technologies and Expression Analysis (LTEA) Assay for Transforming Growth Factor (TGFB1) Transporter using HepaRG (AID 2283533; active means hit-call score of the fitted dose curve at least 0.9, where 1 is the maximum; inactive means score below 0.9). The following applies: mRNA level, 48 h; actives raise or lower the signal. The method, boiled down: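 Eight-point concentration-response (max 100 uM, half-log) in HepaRG under serum-free induction conditions, 48 h. TGFB1 mRNA by qRT-PCR, housekeeping-normalized.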

Read-out in experiment [4]: Tumor necrosis factor receptor 1 (TNFRSF1A), TNFRSF1A (gene 7132)
The experiment is described as follows: LTEA_HepaRG_TNFRSF1A: Life Technologies and Expression Analysis (LTEA) Assay for Tumor necrosis factor receptor 1 (TNFRSF1A) using HepaRG (AID 2283535; active means hit-call score of the fitted dose curve at least 0.9, where 1 is the maximum; inactive means score below 0.9). The following applies: mRNA level, 48 h; actives raise or lower the signal. The gist of the method: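 Assay uses 48 h chemical treatment of differentiated HepaRG monolayers, tested in duplicate at eight concentrations from 100 uM downward in 0.5% DMSO. mRNA is normalized to ACTB, GAPDH and POLR2A, with induction or suppression fitted relative to vehicle.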

Read-out in experiment [5]: Thyroid Hormone Responsive (THRSP), THRSP (gene 7069)
The experiment is described as follows: LTEA_HepaRG_THRSP: Life Technologies and Expression Analysis (LTEA) Assay for Thyroid Hormone Responsive (THRSP) using HepaRG (AID 2283536; active means hit-call score of the fitted dose curve at least 0.9, where 1 is the maximum; inactive means score below 0.9). The following applies: mRNA level, 48 h; actives raise or lower the signal. The method, boiled down:
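Differentiated human HepaRG cells were exposed in duplicate for 48 h in serum-free induction medium to eight concentrations (top 100 uM, half-log steps, 0.5% DMSO). Expression was quantified by TaqMan qRT-PCR, normalized to ACTB, GAPDH and POLR2A, with bidirectional fitting against DMSO.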

Read-out in experiment [6]: Cellular tumor antigen p53 (Homo sapiens) (UniProt P04637)
The experiment is described as follows: LTEA_HepaRG_TP53: Life Technologies and Expression Analysis (LTEA) Assay for Tumor Protein P53 (TP53) using HepaRG (AID 2283537; active means hit-call score of the fitted dose curve at least 0.9, where 1 is the maximum; inactive means score below 0.9). The conditions noted are these: mRNA level, 48 h; actives raise or lower the signal. The gist of the method:
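Differentiated HepaRG cells in serum-free induction medium exposed 48 h in duplicate to 8 half-log concentrations, top 100 uM, 0.5% DMSO. TP53 mRNA by TaqMan qRT-PCR (Fluidigm), normalized to ACTB, GAPDH, POLR2A; fitted bidirectionally versus DMSO.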

Read-out in experiment [7]: UDP glucuronosyltransferase (UGT1A1), UGT1A1 (gene 54658)
Nature of the experiment: LTEA_HepaRG_UGT1A1: Life Technologies and Expression Analysis (LTEA) Assay for UDP glucuronosyltransferase (UGT1A1) using HepaRG (AID 2283538; active means hit-call score of the fitted dose curve at least 0.9, where 1 is the maximum; inactive means score below 0.9). The following applies: mRNA level, 48 h; actives raise or lower the signal. The gist of the method:
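Readout is UGT1A1 transcript level by qRT-PCR, normalized to three housekeeping genes, after 48 h chemical treatment of HepaRG cells. Concentrations ran from 100 uM down in half-log steps with 0.5% DMSO, and gain or loss relative to DMSO was fitted.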

Read-out in experiment [8]: UDP glucuronosyltransferase (UGT1A6), UGT1A6 (gene 54578)
The experiment is described as follows: LTEA_HepaRG_UGT1A6: Life Technologies and Expression Analysis (LTEA) Assay for UDP glucuronosyltransferase (UGT1A6) using HepaRG (AID 2283539; active means hit-call score of the fitted dose curve at least 0.9, where 1 is the maximum; inactive means score below 0.9). The conditions noted are these: mRNA level, 48 h; actives raise or lower the signal. The gist of the method:
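Measures mRNA change in HepaRG hepatic cells exposed 48 h to chemicals (eight-point, maximum 100 uM, 0.5% DMSO vehicle) in serum-free induction medium. Expression normalized to endogenous controls; DMSO served as negative control and baseline.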

Read-out in experiment [9]: X-box binding protein 1 (XBP1), XBP1 (gene 7494)
The experiment is described as follows: LTEA_HepaRG_XBP1: Life Technologies and Expression Analysis (LTEA) Assay for X-box binding protein 1 (XBP1) using HepaRG (AID 2283540; active means hit-call score of the fitted dose curve at least 0.9, where 1 is the maximum; inactive means score below 0.9). The conditions noted are these: mRNA level, 48 h; actives raise or lower the signal. The gist of the method: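 Eight concentrations (half-log, highest 100 uM, 0.5% DMSO) tested in duplicate on HepaRG cells over 48 h in serum-free induction medium; qRT-PCR of XBP1 normalised to ACTB, GAPDH, POLR2A.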

The nature of experiment [10]: LTEA_HepaRG_LDH_cytotoxicity: Cytotoxicity Assessment in the Life Technologies and Expression Analysis (LTEA) Assay (AID 2283563). The gist of the method:
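Spent-medium LDH after 48 h chemical exposure of HepaRG cells in serum-free induction medium; eight concentrations, half-log dilutions from 100 uM, duplicate wells, fitted upward relative to 0.5% DMSO.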

Experiment [11] has as its target Cellular tumor antigen p53 (Homo sapiens) (UniProt P04637). Nature of the experiment: TOX21_p53_BLA_p2_ratio: Tox21 HCT-116 p53 Agonism Beta-lactamase Assay, Ratio, Phase 2 (AID 2283592). The method, boiled down:
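Human colon HCT116 cells with an inducible p53 beta-lactamase reporter are exposed to test chemicals for 16 h at 37C. Reporter induction is read as the 460/530 nm emission ratio after CCF4-AM loading, normalized to DMSO.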

Experiment [12] can be described thus: TOX21_p53_BLA_p3_viability: Viability Assessment in the Tox21 HCT-116 p53 Agonism Beta-lactamase Assay, Phase 3 (AID 2283593).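 Further: cells exposed to compound for 16 h before reading.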 The gist of the method: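 HCT-116 cells (4000/well) rested 5 h at 37C, then got DMSO compounds by pin tool (217-fold dilution) for 16 h at 37C, 5% CO2. After the bla read, CellTiter-Glo was added and luminescence read at 30 min, room temperature.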

In experiment [13] the target is Cellular tumor antigen p53 (Homo sapiens) (UniProt P04637). Nature of the experiment: TOX21_p53_BLA_p3_ratio: Tox21 HCT-116 p53 Agonism Beta-lactamase Assay, Ratio, Phase 3 (AID 2283596). The gist of the method: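 HCT116 p53-bla cells (4000/well) given compound in DMSO (217-fold dilution) after 5 h, incubated 16 h at 37C. CCF4-AM substrate 2 h at room temperature; 460/530 nm emission ratio, gain fitted against DMSO.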

Experiment [14] can be described thus: TOX21_p53_BLA_p4_viability: Viability Assessment in the Tox21 HCT-116 p53 Agonism Beta-lactamase Assay, Phase 4 (AID 2283597).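 Further: hits lower the luminescence signal meaning cytotoxicity.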 The method, boiled down:
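Luminescent ATP readout (CellTiter-Glo, 30 min, room temperature) in the same wells as the p53 bla ratio. HCT116 cells were treated for 16 h at 37C with DMSO-dissolved compounds.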

For experiment [15], the target named is Cellular tumor antigen p53 (Homo sapiens) (UniProt P04637). Nature of the experiment: TOX21_p53_BLA_p5_ratio: Tox21 HCT-116 p53 Agonism Beta-lactamase Assay, Ratio, Phase 5 (AID 2283599). The gist of the method:
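HCT-116 cells carrying a p53-inducible beta-lactamase reporter were seeded at 4000 cells/well and dosed after 5 h with compound in DMSO (217-fold dilution). After 16 h at 37C, CCF4-AM substrate was added for 2 h, and the 460/530 nm emission ratio was scored as gain-of-signal versus DMSO.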

Experiment [16] can be described thus: TOX21_p53_BLA_p5_viability: Viability Assessment in the Tox21 HCT-116 p53 Agonism Beta-lactamase Assay, Phase 5 (AID 2283600). The gist of the method: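 Seeded cells (4000/well) settle 5 h before compound addition. Plates then incubate 16 h at 37C, receive FRET substrate for 2 h, and finally CellTiter-Glo, with luminescence measured after a 30 min room-temperature incubation.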

Experiment [17] deals with Cellular tumor antigen p53 (Homo sapiens) (UniProt P04637). Nature of the experiment: TOX21_p53_BLA_p4_ratio: Tox21 HCT-116 p53 Agonism Beta-lactamase Assay, Ratio, Phase 4 (AID 2283601). The method, boiled down:
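HCT116 cells carrying an inducible beta-lactamase reporter were plated at 4000 cells/well, rested 5 h, then exposed to compounds in DMSO (217-fold dilution) for 16 h at 37C. CCF4-AM substrate was loaded 2 h at room temperature; 460/530 nm emission ratio scored gain-of-signal versus DMSO.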

The nature of experiment [18]: ATG_XTT_Cytotoxicity: Cytotoxicity Assessment in the Attagene TRANS-FACTORIAL HepG2 Assay (AID 2283584). The method, boiled down:
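24 h chemical exposure of reporter-transfected HepG2; XTT signal loss vs DMSO indicates cytotoxicity.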

Cellular tumor antigen p53 (Homo sapiens), sequence (P04637 whole entry, looked up): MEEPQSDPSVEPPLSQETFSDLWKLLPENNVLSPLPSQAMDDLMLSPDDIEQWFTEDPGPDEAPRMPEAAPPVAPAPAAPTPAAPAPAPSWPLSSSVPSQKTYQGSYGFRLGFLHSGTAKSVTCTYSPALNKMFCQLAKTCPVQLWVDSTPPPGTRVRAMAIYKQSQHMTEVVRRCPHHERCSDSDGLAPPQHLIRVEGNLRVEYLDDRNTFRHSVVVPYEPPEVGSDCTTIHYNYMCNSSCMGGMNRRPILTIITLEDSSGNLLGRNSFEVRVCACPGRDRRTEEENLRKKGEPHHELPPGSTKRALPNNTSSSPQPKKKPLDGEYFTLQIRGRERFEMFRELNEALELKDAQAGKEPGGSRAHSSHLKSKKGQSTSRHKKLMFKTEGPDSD

In the case of `CC(Oc1ccc(Cl)cc1Cl)C(=O)O` (stereo not drawn), the compound was classed as inactive in [1], in experiment [2], in experiment [3], in experiment [4], in experiment [5] and in experiment [6]. The compound was classed as inactive in [7], in experiment [8], in [9], in experiment [10], in [11] and in experiment [12]. Moreover, the result in experiment [13], in experiment [14], in experiment [15], in experiment [16] and in [17] was inactive.
In general, AC50 refers to the concentration giving half of the maximal activity seen. As to `CN(C)C(=S)SSC(=S)N(C)C`, the outcome in experiment [1], in experiment [2], in experiment [3], in [4], in experiment [5] and in experiment [6] was inactive. For the same compound, the outcome in experiment [7], in [8], in [9], in experiment [10], in [11] and in experiment [12] was inactive. For the same compound, the result in [13], in [14], in experiment [15], in experiment [16] and in [17] was inactive. Also, the concentration at half-maximal activity (AC50) was 33 µM (active) in experiment [11], 29.3 µM (active) in experiment [13] and 77 µM (active) in experiment [15].
Consider `O=C(O)COc1nc(Cl)c(Cl)cc1Cl`, for which the compound was called inactive in experiment [1], in experiment [2], in [3], in experiment [4], in experiment [5] and in [6]. Further, the result in experiment [7], in [8], in experiment [9], in experiment [10], in experiment [11] and in [12] was inactive. In addition, the result in [13], in experiment [14], in experiment [15], in [16] and in experiment [17] was inactive.
As to `CCCCNC(=O)n1c(NC(=O)OC)nc2ccccc21`, the compound was called inactive in experiment [1], in experiment [2], in experiment [3], in [4], in experiment [5] and in experiment [6]. In addition, the result in experiment [8], in [9], in experiment [10] and in experiment [14] was inactive. In addition, the AC50 is 18.6 µM (active) in [7]; 11 µM (active) and 9.55 µM (active) in experiment [11]; 15.9 µM (active) and 15.4 µM (active) in experiment [13]; 20.5 µM (active) and 12.3 µM (active) in [15]; 11.9 µM (active) and 9.73 µM (active) in [17].
Regarding `O=C(O)c1nc(Cl)ccc1Cl`, the result in [1], in [2], in experiment [3], in experiment [4], in [5] and in [6] was inactive. The compound was classed as inactive in [7], in [8], in experiment [9], in experiment [10], in [11] and in experiment [12]. For the same compound, the result in experiment [13], in experiment [14], in experiment [15] and in experiment [16] was inactive.
For the compound `CCCCOC(=O)c1ccccc1C(=O)OCCCC`, the compound was classed as inactive in [1], in [2], in experiment [3], in [4], in [5] and in experiment [6]. In addition, the compound was called inactive in experiment [7], in experiment [8], in experiment [9], in experiment [10], in experiment [18] and in [11]. Further, the compound was called inactive in [12], in [13], in experiment [15] and in [17].
Turning to `CCOP(=S)(OCC)SCn1c(=O)oc2cc(Cl)ccc21`, the compound was called inactive in experiment [1], in [2], in [3], in experiment [4], in [5] and in experiment [6]. Also, the result in experiment [7], in experiment [8], in experiment [9], in experiment [10], in [18] and in [11] was inactive. Further, the result in [13], in [14], in [15], in experiment [16] and in experiment [17] was inactive.
